In PubChem BioAssay (NCI):
About 79,000 compounds went through this panel and 15% of them were active in at least one assay; those are over-represented in the sample as a whole. Values without a mark were called inactive. Activity calls are given as the source filed them. Cut-off read from the data, not from the text of the source: active = growth inhibition above about 70%; inactive = the rest.

Legend:
[1] = NCI Yeast Anticancer Drug Screen. Data for the rad50 strain (AID 155);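 note: 0% = growth of vehicle-only cultures of the same strain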; details: S. cerevisiae rad50 strain growth inhibition, active compounds read high
Method in brief: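 Cells are treated with compound, grown, and their growth is then scored against vehicle-only cultures of the same repair-deficient yeast strain.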

[2] = NCI Yeast Anticancer Drug Screen. Data for the sgs1 mgt1 strain (AID 161);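 note: 0% = growth of cultures given vehicle only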; details: S. cerevisiae sgs1 mgt1 strain, active compounds read high
Method in brief: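 Test agents were incubated with a DNA-repair-mutant yeast strain. Growth was then read and compared against vehicle-treated controls.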

[3] = NCI Yeast Anticancer Drug Screen. Data for the cln2 rad14 strain (AID 165);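 note: 0% = growth equal to vehicle treated cultures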; details: S. cerevisiae cln2 rad14 strain, active compounds read high
Method in brief: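 cln2 rad14 yeast strain; compound exposure; growth inhibition read vs vehicle controls.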

[4] = NCI Yeast Anticancer Drug Screen. Data for the bub3 strain (AID 167); details: S. cerevisiae bub3 mutant strain, active compounds read high
Method in brief: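 Part of a panel of yeast mutants defective in DNA damage repair or cell cycle regulation. Each strain is grown with compound, and inhibition is calculated relative to solvent-treated cultures.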

[5] = NCI Yeast Anticancer Drug Screen. Data for the mlh1 rad18 strain (AID 175); details: S. cerevisiae mlh1 rad18 strain growth inhibition, active compounds read high
Method in brief: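 Yeast w/ defined DNA-repair lesions; compound exposure; growth vs vehicle controls → % inhibition.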

[6] = NCI Yeast Anticancer Drug Screen. Data for the mec2-1 strain (AID 157); details: S. cerevisiae mec2-1 strain, active compounds read high
Method in brief: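 Yeast mec2-1 mutant treated with compound. Readout: growth inhibition vs vehicle controls.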

[7] = at 5.0 µM (retest, dose inferred, filed as 0.5)
[8] = at 50.0 µM (retest, dose inferred, filed as 5.0)

| Structure (SMILES) | growth inhibition [1, 7] [%] | growth inhibition [1, 8] | growth inhibition ([1]; at 50.0 µM) | growth inhibition [2, 7] [%] | growth inhibition [2, 8] | growth inhibition ([2]; at 50.0 µM) | growth inhibition [3, 7] [%] | growth inhibition [3, 8] | growth inhibition ([3]; at 50.0 µM) | growth inhibition [4, 7] [%] | growth inhibition [4, 8] | growth inhibition ([4]; at 50.0 µM) | growth inhibition [5, 7] [%] | growth inhibition [5, 8] | growth inhibition ([5]; at 50.0 µM) | growth inhibition [6, 7] [%] | growth inhibition [6, 8] | growth inhibition ([6]; at 50.0 µM) |
| --- | --- | --- | --- | --- | --- | --- | --- | --- | --- | --- | --- | --- | --- | --- | --- | --- | --- | --- |
| CCOC(=O)/C(=C\c1cccc(OC)c1)C(C)=O | -5 | 90% (active) | 90.2% (active) | -11 | 93% (active) | 90% (active) | -14 | 86% (active) | 84.3% (active) | 23 | 95% (active) | 88.3% (active) | -16 | 95% (active) | 88.3% (active) |  |  |  |
| CC/C(=C1\C=CC(=O)S1)C(CC)c1ccc(OC(C)=O)cc1 (stereo not given) | -14 | 99% (active) | 99.2% (active) |  |  |  | 0 | 99% (active) | 70.2% (active) | -25 | 99% (active) | 93.9% (active) | -4 | 99% (active) | 99.3% (active) | -11 | 99% (active) | 89.3% (active) |
| N#CC(C(=O)CCCC(=O)Nc1cccc([N+](=O)[O-])c1)c1cccc2ccccc12 (stereo not given) |  |  |  | 8 | 7% | 17.1% | 4 | 11% | 22.6% | 4 | 2% | 6.2% | 5 | 18% | 31.2% | 18 | 3% | 22.1% |
| O=C1C2C3C=CC(C2C(=O)N1CN1CCOCC1)C1C2C(=O)N(CN4CCOCC4)C(=O)C2C31 (stereo not given) | -6 | -10% | 1.85% | -4 | -25% | -1.35% | -26 | -7% | 39% | 1 | -9% | -17.8% | -31 | -12% | 0.8% |  |  |  |
| COc1ccc(C2=NN(c3ccccc3)C[N+](c3ccc(C)cc3)=N2)cc1 |  |  |  | -3 | 98% (active) | 98.5% (active) | 12 | 98% (active) | 97.9% (active) | -1 | 99% (active) | 98.2% (active) | 13 | 98% (active) | 97.8% (active) | -14 | 99% (active) | 98.2% (active) |
| C=C1CC(COc2ccc3c(C)cc(=O)oc3c2)(c2ccccc2)OC1=O (stereo not given) | 32 | 8% | 36% | 17 | 32% | 59.6% | -20 | -6% | 32% | 32 | 30% | 30.2% | -10 | 22% | 41.6% |  |  |  |
| Cc1ccc(S(=O)(=O)NNC(=O)c2sc(-c3nc(C)c(C(=O)NNS(=O)(=O)c4ccc(C)cc4)s3)nc2C)cc1 |  |  |  | 5 | 99% (active) | 83.5% (active) | 8 | 98% (active) | -43.5% | 8 | 98% (active) | 14.3% | 2 | 98% (active) | 15% | 2 | 99% (active) | 8% |
| CCCCC(=O)OC1=C(Br)C(=O)c2ccccc2C1=O | 20 | 98% (active) | 96.3% (active) | 10 | 96% (active) | 81.1% (active) | 3 | 88% (active) | -11.8% | 14 | 97% (active) | 13.8% | 37 | 98% (active) | 75.3% (active) |  |  |  |
| COC(=O)c1ccc(OCCC(=O)CCl)cc1 | 0 | 56% | 99.5% (active) | 3 | 55% | 99.7% (active) | 4 | 31% | 69.1% | 11 | 67% | 99.6% (active) | 2 | 72% (active) | 97.8% (active) |  |  |  |
| CCOC(=O)c1ccc(-c2cccs2)n1C |  |  |  | -12 | -3% | 61.9% | 28 | 0% | 23.4% | -12 | 1% | 67.8% | -9 | -1% | 43.2% | -1 | -6% | 43.8% |
